The text below walks through data of PubChem BioAssay (Tox21).

“And” between values parts separate entries of the source, which are not always exact repeats. Equal values may be shown once. Records with an inconclusive call do not appear. Where a structure was tested more than once in an assay, its records may differ in their call. The source made the active and inactive calls. Calls come from the whole dose curve; as a rule, active = well fitted curve in the direction sought with a large enough effect in the repeat runs; inconclusive = weak or mixed curves; inactive = no such curve, though single readings can be large; an effect the other way counts as inactive or inconclusive.

Experiment [1] is described as follows: A CellTox Green Cytotoxicity Assay to monitor cytotoxicity in HEK293 cells - 32 hour (AID 1224881). Note: nearly all actives have a fitted effect of over 40% in size. Note: potency is the fitted concentration of half-maximal effect. The essentials: (§1)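 Seeding of HEK293 cells together with cytotoxicity dye preceded a 5 h incubation at 37 C/5% CO2. Test compounds in DMSO were then added and fluorescence monitored across 40 h.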
The nature of experiment [2]: A CellTox Green Cytotoxicity Assay to monitor cytotoxicity in HepG2 cells - 0 hour (AID 1224882). Note: nearly all actives have a fitted effect of over 35% in size. The essentials:
(§2)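 Nonlytic assay: viable cells exclude the dye, so fluorescence scales with cell death. HepG2 at 600 cells/well, compounds added after 5 h, signal read across 40 h.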

Experiment [3] can be described thus: A CellTox Green Cytotoxicity Assay to monitor cytotoxicity in HepG2 cells - 32 hour (AID 1224883). Note: nearly all actives have a fitted effect of over 50% in size. The essentials: as §2
A short description of experiment [4]: A CellTox Green Cytotoxicity Assay to monitor cytotoxicity in HEK293 cells - 8 hour (AID 1224884). Note: nearly all actives have a fitted effect of over 35% in size. The essentials: as §1
Experiment [5] in a line: qHTS RealTime-Glo MT Cell Viability Assay in HEK293 cells - 24 hour (AID 1224886). Note: nearly all actives have a fitted effect of over 50% in size. Note: potency is the fitted concentration of half-maximal effect. The method, boiled down: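 HEK293 cells were seeded at 600 cells/well together with NanoLuc luciferase and cell-permeant prosubstrate, preincubated 5 h at 37 C/5% CO2, then given compound in DMSO by pintool. Luminescence from viable-cell prosubstrate reduction was read repeatedly over 40 h.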
For orientation: Quantitative high-throughput screening tests each substance at several concentrations.

The nature of experiment [6]: qHTS RealTime-Glo MT Cell Viability Assay in HEK293 cells - 8 hour (AID 1224887). Note: nearly all actives have a fitted effect of over 50% in size. Note: potency is the fitted concentration of half-maximal effect. The essentials:
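Tox21 screen in HEK293 using RealTime-Glo MT chemistry, with cells and reagent co-dispensed. Luminescence proportional to viable cell number was captured at intervals during 40 h compound exposure at 37 C.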

Experiment [7] in a line: A CellTox Green Cytotoxicity Assay to monitor cytotoxicity in HEK293 cells - 16 hour (AID 1224888). Note: nearly all actives have a fitted effect of over 35% in size. The method, boiled down: as §1
Experiment [8] can be described thus: qHTS RealTime-Glo MT Cell Viability Assay in HepG2 cells - 0 hour (AID 1224889). Note: nearly all actives have a fitted effect of over 50% in size. Note: potency is the fitted concentration of half-maximal effect. The method, boiled down:
(§3)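 HepG2 cells were seeded at 600 cells/well together with NanoLuc luciferase and a cell-permeant prosubstrate, preincubated 5 h at 37 C/5% CO2, then pin-dosed with compounds in DMSO. Nonlytic luminescence from viable cells was read at each time point.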

Experiment [9] is described as follows: A CellTox Green Cytotoxicity Assay to monitor cytotoxicity in HepG2 cells - 8 hour (AID 1224890). Note: nearly all actives have a fitted effect of over 45% in size. Note: potency is the fitted concentration of half-maximal effect. The method, boiled down:
as §2

A short description of experiment [10]: qHTS RealTime-Glo MT Cell Viability Assay in HepG2 cells - 16 hour (AID 1224885). Note: nearly all actives have a fitted effect of over 50% in size. The method, boiled down:
as §3
% is set by controls: 0 for no effect and ±100 for the full control effect.

Regarding `CCN(CC)CCNC(=O)c1ccc(N)cc1`, the Potency entry in [1], in experiment [2], in experiment [3], in experiment [4], in [5] and in [6] was “inactive” each time. The Potency result in experiment [7], in [8] and in experiment [9] was “inactive” in each case.
Turning to `Cc1ccncc1`, the Potency entry in experiment [2], in experiment [3], in experiment [4], in [10], in experiment [5] and in experiment [6] was “inactive” each time. In addition, the Potency entry in experiment [7], in [8] and in experiment [9] was “inactive” throughout.
For `CCCCCCCC(=O)O`, the Potency result in [1], in experiment [2], in [4], in experiment [10], in experiment [5] and in experiment [6] was “inactive” throughout. For the same molecule, the Potency entry in experiment [7], in experiment [8] and in experiment [9] was “inactive” in each case.
On to `Cc1ncc(CO)c(CO)c1O`, for which the Potency entry in [1], in experiment [2], in [4], in experiment [10], in [5] and in experiment [6] was “inactive” in each case. The Potency result in experiment [7], in experiment [8] and in [9] was “inactive” each time.
`CCCOCC(C)O` (centres undefined): the Potency entry in experiment [1], in experiment [2], in experiment [4], in experiment [5], in experiment [6] and in [7] was “inactive” in each case. The Potency result in experiment [8] and in experiment [9] was “inactive” throughout.
Regarding `O=C(c1ccccc1)c1ccc(O)c(O)c1O`, the Potency entry in experiment [1], in [2], in experiment [4], in experiment [5], in experiment [6] and in [7] was “inactive” each time. Besides, the Potency result in [8] and in [9] was “inactive” throughout.
On to `COc1cc(NC(=O)CC(C)=O)c(OC)cc1Cl`, for which the Potency result in experiment [1], in [2], in experiment [4], in experiment [10], in experiment [6] and in [7] was “inactive” each time. For the same molecule, the Potency result in experiment [8] and in [9] was “inactive” each time. The Potency entry in experiment [5] is “inactive and 21.9 µM (active)”.
Turning to `Cc1ccc(C(C)C)cc1`, the Potency result in experiment [1], in experiment [2], in experiment [4], in experiment [5], in experiment [6] and in [7] was “inactive” each time. In addition, the Potency result in experiment [8] and in [9] was “inactive” throughout.
Turning to `Oc1ccc(Cc2ccccc2O)cc1`, the Potency entry in [1], in [2], in [4], in experiment [10], in experiment [7] and in [8] was “inactive” throughout. In [9], the Potency result was “inactive”. The Potency in [5] was 12.3 µM (active).
For `CC(CN1c2ccccc2Sc2ccccc21)N(C)C` (centres undefined), the Potency in experiment [1] is 54.9 µM (active) and inactive; in experiment [5], 39.3 µM (active) and 43.6 µM (active); in experiment [6] it was 24.8 µM (active); in experiment [9], “inactive and 54.9 µM (active)”. In addition, the Potency entry in experiment [2], in experiment [4], in experiment [7] and in [8] was “inactive” in each case.
For the molecule `CC/C(C)=N/O`, the Potency result in experiment [1], in experiment [2], in experiment [4], in experiment [5], in experiment [6] and in experiment [7] was “inactive” throughout. The Potency entry in [8] and in experiment [9] was “inactive” throughout.
For the molecule `CN=C(NC#N)NCCSCc1nc[nH]c1C`, the Potency result in experiment [1], in experiment [2], in [4], in experiment [10], in experiment [5] and in experiment [6] was “inactive” throughout. Moreover, the Potency result in experiment [7], in [8] and in [9] was “inactive” throughout.
`CCCCCCCCCCCC(=O)N(C)CC(=O)O`: the cytotoxicity increase is 0.815% [at 6.97 µM] (inactive) in experiment [1] and 2.96% [at 6.97 µM] (inactive) in experiment [3]. The Potency entry in experiment [2], in experiment [4], in experiment [5], in experiment [6], in experiment [7] and in experiment [8] was “inactive” throughout. For the same molecule, the Potency result in experiment [9] is “inactive”.
Turning to `CC(C)(CO)CO`, the Potency entry in [1], in experiment [2], in [3], in [4], in experiment [5] and in experiment [6] was “inactive” each time. The Potency result in experiment [7], in experiment [8] and in [9] was “inactive” throughout.
Turning to `Cc1cc(CC(=O)O)n(C)c1C(=O)c1ccc(Cl)cc1`, the Potency entry in experiment [2], in [3], in experiment [4], in [10], in [5] and in experiment [6] was “inactive” each time. In addition, the Potency result in [7], in experiment [8] and in experiment [9] was “inactive” throughout.
Take `Nc1nc(N)c2nc(-c3ccccc3)c(N)nc2n1`: the Potency entry in experiment [1], in experiment [2], in experiment [4], in experiment [10], in experiment [5] and in [6] was “inactive” throughout. The Potency result in [7], in experiment [8] and in [9] was “inactive” in each case.
For the molecule `CC(=O)OC(C)(C)C1CC=C(C)CC1` (centres undefined), the Potency entry in [1], in experiment [2], in experiment [3], in [4], in experiment [5] and in experiment [6] was “inactive” in each case. The Potency result in experiment [7], in experiment [8] and in [9] was “inactive” in each case.
On to `C[n+]1ccn(CCO)c1`, for which the Potency result in experiment [1], in experiment [2], in experiment [3], in experiment [4], in [5] and in experiment [6] was “inactive” in each case. In addition, the Potency entry in experiment [7], in [8] and in experiment [9] was “inactive” each time.
Turning to `CCCCC(=O)O`, the Potency entry in [2], in experiment [3], in experiment [4], in [10], in [5] and in experiment [6] was “inactive” in each case. For the same molecule, the Potency entry in experiment [7], in [8] and in [9] was “inactive” throughout.
As to `CO[Si](CCCNCCN)(OC)OC`, the Potency result in experiment [1], in experiment [2], in experiment [4], in experiment [10], in experiment [5] and in [6] was “inactive” each time. Besides, the Potency result in experiment [7] and in experiment [8] was “inactive” in each case. In addition, the Potency result in experiment [9] is “inactive and 49 µM (active)”.
Regarding `CN1Cc2c(N)cccc2C(c2ccccc2)C1` (centres undefined), the Potency result in experiment [1], in [2], in [4], in [5], in experiment [6] and in [7] was “inactive” each time. Moreover, the Potency result in experiment [8] and in experiment [9] was “inactive” throughout.
`O=c1n(CCCN2CCN(c3cccc(Cl)c3)CC2)nc2ccccn12`: the Potency result in experiment [1], in experiment [2], in [3], in experiment [4], in [7] and in experiment [9] was “inactive” in each case. The Potency in experiment [5] is 13.8 µM (active) and 16.9 µM (active); in [6], 11 µM (active) and 10.7 µM (active); in experiment [8], 49 µM (active) and inactive.
Regarding `O=Cc1ccc(CO)o1`, the Potency entry in experiment [1], in [2], in experiment [4], in [5], in experiment [6] and in experiment [7] was “inactive” in each case. Moreover, the Potency result in experiment [8] and in experiment [9] was “inactive” in each case.
Turning to `O=[N+]([O-])c1ccccc1C(F)(F)F`, the Potency result in [1], in experiment [2], in experiment [4], in experiment [10], in [5] and in experiment [6] was “inactive” each time. Besides, the Potency result in [7], in experiment [8] and in experiment [9] was “inactive” in each case.
`O=C1OC(=O)c2c(Cl)c(Cl)c(Cl)c(Cl)c21`: the Potency result in experiment [1], in [2], in experiment [4], in [5], in experiment [6] and in experiment [7] was “inactive” throughout. Further, the Potency result in experiment [8] and in experiment [9] was “inactive” in each case.
Consider `CC[N+](CC)(CC(=O)Nc1c(C)cccc1C)Cc1ccccc1`, for which the Potency result in [2], in [4], in [5], in experiment [6], in experiment [7] and in experiment [8] was “inactive” each time. Besides, the Potency result in experiment [9] was “inactive”.
As to `O=C(O)Cc1c[nH]c2ccccc12`, the Potency entry in experiment [2], in experiment [4], in experiment [10], in experiment [5], in [6] and in experiment [7] was “inactive” each time. Further, the Potency entry in experiment [8] and in experiment [9] was “inactive” in each case.
In the case of `CCCCCCCCC(=O)O`, the Potency entry in experiment [2], in experiment [4], in experiment [10], in experiment [5], in experiment [6] and in [7] was “inactive” in each case. Moreover, the Potency result in experiment [8] and in experiment [9] was “inactive” in each case.
